Screening results deposited in PubChem by National Center for Advancing Translational Sciences (NCATS).
The full list was thinned out, with hits kept by preference.
Cruzain inh noDet – inhibitors of Trypanosoma cruzi cruzain without detergent; AID 1476; 2.3% of 200,000 active; P25779; purified cruzain, Z-FR-AMC fluorescence, no detergent; Potency, µM, without a hit: max response, negative = inhibition, actives largely listed as inhibitors;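 note: plate controls were enzyme without inhibitor for no effect and buffer without enzyme for full effect; nearly all actives have a fitted effect of over 40% in size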
Target sequence (P25779 123-467 limits assumed): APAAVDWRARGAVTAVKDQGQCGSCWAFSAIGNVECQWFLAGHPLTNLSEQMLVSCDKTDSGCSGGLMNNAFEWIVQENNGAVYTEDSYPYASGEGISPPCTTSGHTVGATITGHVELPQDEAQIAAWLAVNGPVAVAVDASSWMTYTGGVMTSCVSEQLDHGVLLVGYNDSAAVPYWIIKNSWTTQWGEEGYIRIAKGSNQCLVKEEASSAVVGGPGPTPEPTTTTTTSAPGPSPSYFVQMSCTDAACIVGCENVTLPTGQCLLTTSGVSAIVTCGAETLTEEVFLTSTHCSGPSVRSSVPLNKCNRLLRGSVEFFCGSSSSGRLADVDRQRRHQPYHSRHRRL
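Detergent-free condition (0.00005% Triton X-100) in acetate buffer pH 5.5 with DTT. 1.5 nM enzyme and compound were pre-mixed 15 min, then 2 uM Z-FR-AMC substrate added; reaction progress from fluorescence change between first and third reads (60 s).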
NS1 function inh – influenza NS1 inhibition | AID 2326 | 0.4% of 270,000 active | Potency, µM (top dose mostly 46.1 µM), without a hit: top-dose activity, positive = more growth; calls by dose curve; note: actives are rising curves; nearly all actives have a fitted effect of over 50% in size
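Recovery from NS1-induced slow growth read by OD600 in budding yeast switched to galactose assay medium (pH 6.0, -URA) at 1:100 dilution. Compound 23 nl per well; the matching strain lacking NS1 serves as control.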
Cruzain inh Det – inhibitors of Trypanosoma cruzi cruzain with detergent | purified cruzain, Z-FR-AMC fluorescence, 0.01% Triton | Potency, µM, for the others: max response, negative = inhibition, hits mostly inhibitors | 0.43% of 200,000 active;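 note: plate controls were neutral wells for no effect and buffer without enzyme for full effect; nearly all actives have a fitted effect of over 40% in size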
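Z-FR-AMC hydrolysis (2 uM substrate) by cruzain (1.5 nM) monitored kinetically at ex 360/em 450 nm after 15 min room-temperature compound exposure; 0.01% Triton X-100, pH 5.5, 5 mM DTT.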
* hit, by the source's call; ? = inconclusive; . = no result shown. Unless noted, calls come from the whole dose curve; as a rule, active = well fitted curve in the direction sought with a large enough effect; inconclusive = small, poorly fitted or top-dose-only effect, or another doubt; inactive = no such curve, though single readings can be large; an effect the other way counts as inactive or inconclusive. Potency is the fitted concentration of half-maximal effect.

SMILES	Cruzain inh noDet	NS1 function inh	Cruzain inh Det
COC(=O)N1[C@H]2CC[C@@]3(C)CC(=O)C[C@]1(C)C3c1ccccc12	-5%	.	3%
CCOCCCNC(=O)c1ccc(Cn2c(=O)c3cccn3c3cccnc32)cc1	7%	.	-1%
Cc1nnc(SCc2cc([N+](=O)[O-])cc3c2OCOC3)[nH]c1=O	.	-2%	.
CCOC(=O)c1ccc(NC(=O)CSc2nc(-c3ccc(OC)cc3)cc(C(F)(F)F)c2C#N)cc1	-3%	.	0%
CCOC(=O)C1CCC(CN(Cc2ccc(Cl)cc2)S(=O)(=O)c2ccc(Br)cc2)CC1 (configuration not stated)	9%	.	1%
O=C(C(Cc1ccccc1)N1C(=O)C2C3C=CC(C3)C2C1=O)N1CCCCCC1 (configuration not stated)	16%	6%	-1%
CS(=O)(=O)c1ccc2nc(NC(=O)c3ccc(NS(=O)(=O)c4ccc(F)c(F)c4)cc3)sc2c1	.	3%	.
CCCOc1ccc(C(=O)NC(=S)Nc2nc3ccc(C)cc3s2)cc1	25µM*	11%	7%
CCCCc1ccc(N=N/C(C(=O)Nc2ccc(NC(C)=O)cc2OC)=C(/C)O)cc1	15%	21%	10µM*
CN(C)c1ccc(C(=S)N2CCN(c3ccccc3)CC2)cc1	-3%	-15%	-4%
O=P1(O)Oc2c(c(-c3ccccc3)cc3ccccc23)-c2c(-c3ccccc3)cc3ccccc3c2O1	?	.	-27%
Cc1cccc(C)c1OCc1nnc(NC(=O)CSc2ccc(Cl)cc2)s1	25µM*	2%	1%
CCOc1cc(/C=N/N=C(/N)c2nonc2N)cc(Br)c1OCc1ccc(Cl)cc1	4µM*	-1%	2%
CCN(CC)c1ccc2cc(-c3nc(-c4ccccc4)no3)c(=O)oc2c1	-5%	.	1%
CC(/C=C/c1ccc(O)cc1)=N/O	7.9µM*	0%	22µM*
CSCC[C@H](NC(=O)c1cccc([N+](=O)[O-])c1C)c1nc2ccccc2[nH]1	7%	-2%	14µM*
O=C(OCC(=O)c1ccc([N+](=O)[O-])cc1)/C(=C/c1ccc(Cl)cc1)NC(=O)c1ccccc1	16µM*	-5%	2.8µM*
O=C(Nc1nnc(Cc2ccccc2)s1)c1ccccc1	.	12%	.
CCCCC(=O)Nc1nc(C)c(-c2csc(Nc3cc(OC)ccc3OC)n2)s1	?	10%	-2%
CN1CCN(C(=S)Nc2ccc(Cl)cc2Cl)CC1	1.6µM*	2%	3%
C[C@@H]1CC[C@@]2(OC1)OC1CC3C4CC=C5CC(O)CCC5(C)C4CCC3(C)C1[C@@H]2C (some centres not stated)	2%	.	0%
CCCCn1c(=O)n(-c2ccc(Br)cc2F)c(=O)c2c3c(sc21)CN(C(C)=O)CC3	?	.	-9%
COC(=O)[C@]1(C)CCC(c2ccc(C)cc2)=C(CC(=O)O)C1	15%	-4%	-1%
CCOc1ccccc1-n1c(SCC(=O)Nc2ccc(CC)cc2)nc2n[nH]c(C)c2c1=N	6.3µM*	10%	1%
ClC1=C(Cl)C(Cl)(Cl)C(Cl)=C1Cl	-2%	.	-5%
SMILES	Cruzain inh noDet	NS1 function inh	Cruzain inh Det
O=C(NCc1ccccc1Cl)c1ccc(CS(=O)(=O)c2ccc(Br)cc2)o1	5%	.	-5%
Cc1cc(NC(=O)c2cc(CC(C)C)on2)no1	-6%	-4%	-1%
O=C(COc1ccccc1F)NC1CC(=O)N(c2ccc3c(c2)OCCO3)C1 (configuration not stated)	-2%	.	-5%
CCCCCCC(=O)Nc1nc(C)c(-c2csc(Nc3cc(Cl)ccc3C)n2)s1	10µM*	?	3%
CCc1nnc(NC(=O)CSc2ncc(-c3ccccc3)[nH]2)s1	0%	14%	3%
Cc1ccc(N2CC(NC(=O)/C=C\c3ccc4c(c3)OCO4)CC2=O)cc1C (configuration not stated)	-7%	.	-13%
CN(C)c1ccc(C(CNC(=O)Cc2ccc(Cl)cc2)N2CCOCC2)cc1 (configuration not stated)	6%	.	0%
COC(=O)c1c(NC(=O)CCCOc2ccccc2C)sc2c1CCC2	-10%	.	-6%
CCC(C(=O)NCCCN(CC)CC)n1ncn2c(cc3occc32)c1=O (configuration not stated)	-7%	.	-3%
O=[N+]([O-])c1ccccc1N/N=C/c1c[nH]c2ccccc12	2%	-3%	-5%
c1ccc(-c2noc(-c3ccccc3-c3ccccc3)n2)cc1	-9%	-6%	-4%
CCOc1ccc(CCNC(=O)CCCc2nnc3n(CC(C)C)c(=O)c4sccc4n23)cc1	5%	.	0%
COc1ccc(OC)c(N2Cc3cc(C)c(C)cc3C2)c1	16µM*	-18%	1%
C=CC#CC[N+]1(CC#Cc2ccccc2)CCOCC1	-8%	0%	25µM*
Cn1cc(S(=O)(=O)N2CCCCCC2)cc1C(=O)NCc1ccc(Cl)cc1	-6%	.	-26%
Cc1ccc(/C=C2\SC(=S)N(CC3CCCO3)C2=O)o1 (configuration not stated)	.	1%	.
O=C(NCc1ccco1)c1ccc(Cn2c(=O)c3sccc3n(Cc3cccc(F)c3)c2=O)cc1	25µM*	?	5%
O=c1c2c3c(sc2nnn1Cc1ccc(Br)cc1)CCCC3	-4%	.	-7%
O=C(NCc1ccc(Cl)cc1)NC1COc2ccccc2C1 (configuration not stated)	-14%	.	3%
CNc1nnc(-c2cc3cc(Cl)ccc3oc2=O)s1	2%	2%	-4%
Cn1nnc(NCc2cc(Br)ccc2OCc2cccs2)n1	32µM*	-10%	-4%
O=C(CNC(=O)c1ccc([N+](=O)[O-])cc1)N/N=C\c1ccc(OC(=O)c2ccccc2)cc1	7.9µM*	2%	-10%
Cc1cccc2sc(NNC(=O)c3ccc(S(=O)(=O)N4CCCC(C)C4)cc3)nc12 (configuration not stated)	-23%	-12%	0%
Cc1ccc(CNc2nc(N)c([N+](=O)[O-])c(Nc3cccc(F)c3)n2)cc1	20µM*	0%	-1%
C=CCn1c(SCc2nc3ccccc3c(=O)[nH]2)nc2sc3c(c2c1=O)CCCC3	.	3%	.
SMILES	Cruzain inh noDet	NS1 function inh	Cruzain inh Det
O=C(CCCCn1c(=O)c2ccccc2n(Cc2ccccc2F)c1=O)NCc1ccc2c(c1)OCO2	0%	.	-2%
Cc1ccc(C2Nc3cccc4cccc(c34)N2)s1	20µM*	5%	-8%
O=C(Nc1nc(-c2cccc(Br)c2)cs1)Oc1ccccc1	?	-51%	1%
CN(C)c1cccc(C(=O)OC(C(=O)Nc2ccc([N+](=O)[O-])cc2Br)c2ccccc2)c1 (configuration not stated)	16µM*	21%	-2%
CC(C)CC(C(=O)OCC(=O)Nc1cccc(Cl)c1)N1C(=O)C2CC=CCC2C1=O (configuration not stated)	-19%	-8%	14µM*
Cc1c(OCc2ccc([N+](=O)[O-])cc2)ccc2c3c(c(=O)oc12)CCC3	-19%	14%	-1%
S=P(C1CCCCC1)(C1CCCCC1)[C@H](c1cccnc1)N1CCCC1	-9%	-8%	4%
O=C(N/C(=C/c1ccc([N+](=O)[O-])cc1)C(=O)N1CCCC1)c1ccccc1	.	2%	.
CCc1cccc(NC(=O)c2ccc(CN3C(=O)C(C)=C(c4ccc(OC)cc4)S3(=O)=O)cc2)c1	25µM*	.	-7%
COc1ccc(-c2csc(N(Cc3ccccc3)C(=O)COc3ccc(Cl)cc3)n2)cc1	6.3µM*	-8%	1%
CCOC(=O)CSc1nc2cc(C(=O)NCc3ccco3)ccc2c(=O)n1C1CCCCC1	?	1%	0%
COc1ccc(CNc2ncnc3c2[nH]c2ccccc23)cc1	.	-45%	.
COC(=O)c1sc(-c2ccccc2)cc1NC(=O)c1ccc(OC)cc1	?	28%	-8%
COc1cccc(C(=O)/C=C/c2ccc(N3CCCCC3)c([N+](=O)[O-])c2)c1	6%	-2%	-5%
COc1ccc(Nc2cc(C(=O)NCCCN(C)Cc3ccccc3)c3ccccc3n2)cc1OC	-12%	.	-8%
